Laboratory results as given in PubChem BioAssay AID1851 (National Center for Advancing Translational Sciences (NCATS), 2009).
The whole screen tested about 16,000 compounds, of which about 5,100 (32%) were called active. Inconclusive results (about 25%) are left out. The call rests on the fitted dose curve; in most records, active means well fitted curve in the direction sought with a large enough effect; inconclusive means small, poorly fitted or top-dose-only effect, or effect the other way; inactive means no such curve, though single readings can be large or run the other way. Some of the results follow.

Target: Cytochrome P450 3A4 (Homo sapiens) (UniProt P08684)
Test: Cytochrome panel assay with activity outcomes
Details: recombinant CYP, pro-luciferin dealkylation, luminescence, p450-cyp3a4; series mostly up to 57.1 µM
On the % scale 0 is the no-effect control and ±100 the full control effect.

Sequence of Cytochrome P450 3A4 (Homo sapiens) (P08684 whole entry, looked up): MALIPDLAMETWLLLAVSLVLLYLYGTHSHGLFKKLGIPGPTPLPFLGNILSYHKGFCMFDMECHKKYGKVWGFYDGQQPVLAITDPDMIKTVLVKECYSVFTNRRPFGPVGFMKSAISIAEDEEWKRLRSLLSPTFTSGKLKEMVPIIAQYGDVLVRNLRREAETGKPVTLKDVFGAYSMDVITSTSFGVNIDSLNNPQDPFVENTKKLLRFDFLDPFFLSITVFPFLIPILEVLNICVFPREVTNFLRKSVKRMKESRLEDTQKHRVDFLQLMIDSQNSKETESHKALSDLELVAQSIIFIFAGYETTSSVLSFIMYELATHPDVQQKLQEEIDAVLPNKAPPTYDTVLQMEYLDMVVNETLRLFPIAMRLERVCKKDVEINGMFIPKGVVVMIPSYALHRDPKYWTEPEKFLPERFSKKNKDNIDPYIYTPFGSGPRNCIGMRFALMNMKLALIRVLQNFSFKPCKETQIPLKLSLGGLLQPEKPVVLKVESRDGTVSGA

Compound	AC50	activity, negative = inhibition
O=C(O)[C@H](Cc1cc(I)c(O)c(I)c1)C1CCCCC1	–	-12.6% [at 11.4 µM] (inactive)
O=C(Oc1ccccc1)N1CCC[C@@]2(CCN(c3ccccn3)C2)C1	10 µM (active)	–
CC1(C)CC(=O)c2cn3ncnc3nc2C1	inactive	–
CCCN1CCN(CCCNC(=O)Cn2nc(-c3ccc(C)cc3)ccc2=O)CC1	inactive	–
COc1ccc(CNc2nc3ccccc3n2Cc2ccccc2)cc1OC	3.98 µM (active)	–
CN(C)CCCN1c2ccc(O)cc2Sc2ccc(Cl)cc21	–	-18.1% [at 11.4 µM] (inactive)
Cc1nc(SC(C(=O)c2ccccc2)c2ccccc2)n[nH]1 (stereo unspecified)	7.08 µM (active)	–
COc1ccc(N2C(=O)CCC(C(=O)O)C2c2ccc(F)cc2)cc1 (stereo unspecified)	inactive	–
COCCn1c(=O)c(-c2cccc(C#N)c2)nc2cnc(Oc3ccc(OC)cc3)nc21	2.51 µM (active)	–
CCn1c(SCC(=O)c2ccccc2)nnc1-c1cccs1	8.91 µM (active)	–
COC(=O)Nc1nc2ccc(Sc3ccccc3)cc2[nH]1	inactive	–
Fc1ccc(Nc2ccnc(-c3ccc4c(c3)OCO4)n2)cc1	2 µM (active)	–
COc1cc(NC(=O)C2CCN(S(=O)(=O)c3cccc4nonc34)CC2)cc(OC)c1	3.16 µM (active)	–
Cc1[nH]c2c(C)cccc2c1CCNC(=O)c1ccc2c(c1[N+](=O)[O-])C(=O)c1ccccc1C2=O	3.16 µM (active)	–
S=C(S)O[C@@H]1C[C@@H]2C[C@H]1[C@@H]1CCC[C@H]21	3.98 µM (active)	–
CO[C@@H]1COC(=O)C/C=C\[C@H](C)[C@H](OC)COC(=O)[C@H]2CCCN2C(=O)C/C=C\[C@H]1C	–	-14.8% [at 11.4 µM] (inactive)
N[C@@H](Cc1ccnnc1)C(=O)O	–	-3.75% [at 11.4 µM] (inactive)
C=C1CC[C@H](O)C/C1=C/C=C1\CCC[C@]2(C)[C@H]1CC[C@H]2[C@@H](C)/C=C\[C@@H](C)C(C)C	inactive	–
O=C(O)/C=C\C(=O)Nc1cccc2c1-c1ccccc1C2=O	–	-10.9% [at 11.4 µM] (inactive)
COc1ccc(/C(O)=C2/C(=O)C(=O)N(CCN3CCOCC3)C2c2ccc(C)cc2)cc1 (stereo unspecified)	inactive	–
COc1ccc(CNC(=O)c2csc(Cc3ccc(OC)cc3)n2)cc1	3.16 µM (active)	–
CCOc1ccccc1C1C(C(N)=O)=C(C)Nc2nc(-c3ccc(OC)cc3)nn21 (stereo unspecified)	12.6 µM (active)	–

Compound	AC50	activity, negative = inhibition
CC[C@H](C)[C@@H]1O[C@]2(CC[C@@H]1C)C[C@H]1C[C@H](CC=C(C)[C@@H](O[C@@H]3C[C@H](OC)[C@H](O[C@@H]4C[C@H](OC)[C@H](O)[C@H](C)O4)[C@H](C)O3)[C@@H](C)C=CC=C3CO[C@@H]4[C@@H](O)C(C)=C[C@@H](C(=O)O1)[C@]34O)O2	inactive	–
O=C(Nc1cccc(F)c1)N1CCCC2(CCN(S(=O)(=O)c3ccccc3)CC2)C1	12.6 µM (active)	–
O=C1O[C@H](CN2CCOCC2)CN1/N=C\c1ccc([N+](=O)[O-])o1	–	-6.03% [at 25.6 µM] (inactive)
Cc1cccc(C)c1NC(=O)/C(C#N)=C/c1cccs1	20 µM (active)	–
Cc1c(NC(=S)/C=C2\N(C)c3ccccc3C2(C)C)c(=O)n(-c2ccccc2)n1C	5.62 µM (active)	–
COc1cccc(NS(=O)(=O)c2ccc3[nH]cc(C(=O)NCCN4CCOCC4)c(=O)c3c2)c1	2.82 µM (active)	–
CCCCCSc1nnc(C)c(=O)[nH]1	inactive	–
C[C@H]1[C@@H](O)[C@@H](C)\C=C/C=C\C=C/C=C\C=C/C=C\C=C/[C@@H](O[C@H]2O[C@@H](C)[C@@H](O)[C@@H](N)[C@@H]2O)C[C@@H]2O[C@](O)(C[C@@H](O)C[C@@H](O)[C@@H](O)CC[C@@H](O)C[C@@H](O)CC(=O)O[C@H]1C)C[C@@H](O)[C@H]2C(=O)O (stereo in doubt)	inactive	–
O=C(O)c1ccccc1N[C@H](c1ccccc1)c1ccc2cccnc2c1O	–	-13.5% [at 11.4 µM] (inactive)
C[C@H](NCCc1ccc(O)cc1)[C@@H](O)c1ccc(O)cc1	inactive	–
c1coc(CN2CCN(C(c3cccs3)c3nnnn3C3CCCC3)CC2)c1 (stereo unspecified)	14.1 µM (active)	–
Cn1cccc1C(=O)N1CCC[C@@]2(CCN(Cc3nccs3)C2)C1	15.8 µM (active)	–
Cn1c(C(N)=O)cnc1Sc1ncc(C(F)(F)F)cc1Cl	inactive	–
CCc1cc2c(nc1CC)CCN(CC/C(C)=N/O[C@@H](C)c1cc(-c3c(C)cc(C)cc3C)no1)C2	3.98 µM (active)	–
CCOC(=O)N/N=C(/C)c1ccc([N+](=O)[O-])o1	–	-3.74% [at 2.29 µM] (inactive)
O=C(c1ccco1)N1CCC[C@@]2(CCN(C(c3ccccc3)c3ccccc3)C2)C1	12.6 µM (active)	–
COc1cccc(-c2nc(N(C)C)c3ccccc3n2)c1	5.01 µM (active)	–
CCCC[C@@H]1C[C@H]1C(NC(=O)c1cccs1)c1ccccc1C(F)(F)F (stereo partly specified)	3.16 µM (active)	–
O=C(O)[C@@H](O)[C@@H](O)[C@H](O)[C@H](O)CO	–	-3.9% [at 11.4 µM] (inactive)
CC(=O)N[C@H](Cc1ccc(O)cc1)C(=O)O	–	-12.2% [at 11.4 µM] (inactive)
COc1ccccc1CN1CCCC2(CCN(C(=O)c3ccncc3)CC2)C1	6.31 µM (active)	–
CCOc1cc(NC(=S)NCC2CCCO2)c(OCC)cc1NC(=O)c1ccccc1C (stereo unspecified)	12.6 µM (active)	–

Compound	AC50	activity, negative = inhibition
N[C@H](C(=O)O)[C@H](OCc1ccccc1)C(=O)O	inactive	–
O=[N+]([O-])c1ccc2ncccc2c1CCc1c([N+](=O)[O-])ccc2ncccc12	–	-12.1% [at 11.4 µM] (inactive)
Cc1cc(Cl)ccc1OC(C)C(=O)Nc1ccc(S(=O)(=O)Nc2cnc3ccccc3n2)cc1 (stereo unspecified)	–	-1.77% [at 2.29 µM] (inactive)
CN(C)[C@H]1C(=O)C(C(=O)NCN2CCCC2)=C(O)[C@]2(O)C(=O)C3=C(O)c4c(O)cccc4[C@@](C)(O)[C@H]3C[C@@H]12	inactive	–
CCCCCCCCCCCCCCCCCC(=O)NC[C@@H](COP(=O)([O-])OCC[N+](C)(C)C)OCC	31.6 µM (active)	–
CC(=O)Nc1ccc(NC(=O)c2ccccc2CC[N+](=O)[O-])cc1	1.78 µM (active)	–
CN(C(=O)c1c(O)c2ccccc2n(C)c1=O)c1ccccc1	inactive	–
O=C(c1csnn1)N1CCC2(CCCN(c3ccccc3)C2)CC1	12.6 µM (active)	–
COC(=O)c1cc(C#N)c(Oc2ccc(OC)cc2)nc1C	14.1 µM (active)	–
CCN(CCCNC(=O)CC(C(=O)N1CCc2ccccc21)n1ccnc1)c1ccccc1 (stereo unspecified)	0.794 µM (active)	–
CCCn1nnnc1-c1cccc(Cl)c1	inactive	–
Cc1ccc(C(c2nnnn2CC2CCCO2)N2CCN(C(=O)c3ccco3)CC2)cc1 (stereo unspecified)	3.55 µM (active)	–
Nc1nc(Cl)nc2c1ncn2[C@@H]1O[C@@H](CO)[C@@H](O)[C@H]1O	inactive	–
Nc1ccccc1SCc1csc(-c2ccc(Cl)cc2)n1	1 µM (active)	–
CCCSc1cc(N2CCCC2)nc(-c2ccccc2)n1	inactive	–
CCN(CC)S(=O)(=O)c1ccc(C(=O)Nc2ncn(Cc3ccccc3)n2)cc1	inactive	–
Cc1cccc(NC(=O)CSc2nnnn2C)n1	inactive	–
CCN1CCN(C(=O)CCc2nc3ccccc3c(=O)[nH]2)CC1	inactive	–
Cc1cccc(-c2nnc(SCc3ccccc3)o2)c1	inactive	–
NC1CCN(c2cccc(Cl)n2)CC1	inactive	–
CC1(C)Cc2ccccc2C(N/N=C/c2cccc(F)c2)=N1	–	14.5% [at 2.29 µM] (inactive)
CCCCNC(=O)C1CCN(Cc2ccccn2)CC1	inactive	–
